Out of some 5,500 compounds screened, about 2,000 (36%) were called active. About 18% were inconclusive and are not listed. Rule as the data show it: active = normalized growth mostly below about 0.91 (no sharp cut-off); inconclusive = no clear call, values can overlap the other calls; inactive = mostly above about 0.92. The list shows a part of the results.
Assay: chemical genetic growth profiling, strain panel (AID 1159580);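 also: tested at 20 µM; growth read once vehicle control cultures reached saturation at 30 °C; 1 = growth at the plate median or of vehicle wells; lower values mean less growth of the strain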
Conditions: growth OD
[1] = S. cerevisiae deletion strains, locus YDL101C, strain DUN1, stronger effect = lower value
[2] = S. cerevisiae deletion strains, locus YHR030C, strain SLT2, stronger effect = lower value

Measured: normalized growth

c1ccc(CSC2=NCCCN2)cc1
inactive: S. cerevisiae deletion strains, locus YAL013W, strain DEP1, stronger effect = lower value 1 | S. cerevisiae deletion strains, locus YBR229C, strain ROT2, stronger effect = lower value 0.993 | [1] 1.01 | S. cerevisiae deletion strains, locus YDR150W, strain NUM1, stronger effect = lower value 0.977 | S. cerevisiae deletion strains, locus YEL061C, strain CIN8, stronger effect = lower value 1.02 | S. cerevisiae deletion strains, locus YGR078C, strain PAC10, stronger effect = lower value 1.01 | S. cerevisiae deletion strains, locus YGR229C, strain SMI1, stronger effect = lower value 1 | [2] 1.03 | S. cerevisiae deletion strains, locus YHR087W, strain rtc3, stronger effect = lower value 1.01 | S. cerevisiae deletion strains, locus YJR043C, strain POL32, stronger effect = lower value 1.01 | S. cerevisiae deletion strains, locus YJR075W, strain HOC1, stronger effect = lower value 0.997 | S. cerevisiae deletion strains, locus YKL190W, strain CNB1, stronger effect = lower value 1 | S. cerevisiae deletion strains, locus YLR039C, strain RIC1, stronger effect = lower value 0.993 | S. cerevisiae deletion strains, locus YLR058C, strain SHM2 (second series), stronger effect = lower value 1.01 | S. cerevisiae deletion strains, locus YLR085C, strain ARP6, stronger effect = lower value 1.04 | S. cerevisiae deletion strains, locus YLR262C, strain YPT6, stronger effect = lower value 1.01 | S. cerevisiae deletion strains, locus YML094W, strain GIM5, stronger effect = lower value 1 | S. cerevisiae deletion strains, locus YMR219W, strain ESC1, stronger effect = lower value 1.01 | S. cerevisiae deletion strains, locus YMR307W, strain GAS1, stronger effect = lower value 1 | S. cerevisiae deletion strains, locus YNL128W, strain TEP1, stronger effect = lower value 1.02 | S. cerevisiae deletion strains, locus YNL153C, strain GIM3, stronger effect = lower value 0.996 | S. cerevisiae deletion strains, locus YNL298W, strain CLA4 (second series), stronger effect = lower value 1.05 | S. cerevisiae deletion strains, locus YNL322C, strain KRE1, stronger effect = lower value 1.01 | S. cerevisiae deletion strains, locus YNR030W, strain Alg12, stronger effect = lower value 1.02 | S. cerevisiae deletion strains, locus YOL006C, strain TOP1, stronger effect = lower value 1.04 | S. cerevisiae deletion strains, locus YPL055C, strain LGE1, stronger effect = lower value 0.984 | S. cerevisiae deletion strains, locus YPL241C, strain CIN2, stronger effect = lower value 1.01 | S. cerevisiae deletion strains, locus YPR135W, strain CTF4, stronger effect = lower value 1.08 | S. cerevisiae strains, strain wild type, stronger effect = lower value 1.01

N=C(N)SCc1nc(-c2ccc(Cl)cc2)no1
inactive: S. cerevisiae deletion strains, locus YAR019C, strain CDC15, stronger effect = lower value 0.979 | S. cerevisiae deletion strains, locus YBL105C, strain PKC1, stronger effect = lower value 0.985 | S. cerevisiae deletion strains, locus YBR135W, strain CKS1, stronger effect = lower value 0.981 | S. cerevisiae deletion strains, locus YBR136W, strain MEC1, stronger effect = lower value 0.984 | S. cerevisiae deletion strains, locus YBR160W, strain CDC28, stronger effect = lower value 0.984 | S. cerevisiae deletion strains, locus YDL017W, strain CDC7, stronger effect = lower value 0.977 | S. cerevisiae deletion strains, locus YDL028C, strain MPS1, stronger effect = lower value 0.977 | [1] 0.99 | S. cerevisiae deletion strains, locus YDL108W, strain KIN28, stronger effect = lower value 0.976 | S. cerevisiae deletion strains, locus YDL132W, strain cdc53, stronger effect = lower value 0.99 | S. cerevisiae deletion strains, locus YDL214C, strain PRR2, stronger effect = lower value 0.975 | S. cerevisiae deletion strains, locus YDR052C, strain DBF4, stronger effect = lower value 0.99 | S. cerevisiae deletion strains, locus YDR054C, strain cdc34, stronger effect = lower value 0.978 | S. cerevisiae deletion strains, locus YDR226W, strain ADK1, stronger effect = lower value 0.978 | S. cerevisiae deletion strains, locus YDR477W, strain SNF1, stronger effect = lower value 0.977 | S. cerevisiae deletion strains, locus YER123W, strain YCK3, stronger effect = lower value 0.989 | S. cerevisiae deletion strains, locus YER133W, strain GLC7, stronger effect = lower value 0.986 | S. cerevisiae deletion strains, locus YFL009W, strain cdc4, stronger effect = lower value 0.983 | S. cerevisiae deletion strains, locus YFL029C, strain CAK1, stronger effect = lower value 0.978 | S. cerevisiae deletion strains, locus YFR003C, strain YPI1, stronger effect = lower value 0.982 | S. cerevisiae deletion strains, locus YFR019W, strain FAB1, stronger effect = lower value 0.973 | S. cerevisiae deletion strains, locus YFR028C, strain CDC14, stronger effect = lower value 0.986 | S. cerevisiae deletion strains, locus YGR040W, strain KSS1, stronger effect = lower value 0.98 | S. cerevisiae deletion strains, locus YGR052W, strain FMP48, stronger effect = lower value 1.03 | S. cerevisiae deletion strains, locus YGR092W, strain DBF2, stronger effect = lower value 0.987 | [2] 0.949 | S. cerevisiae deletion strains, locus YHR079C, strain IRE1, stronger effect = lower value 0.96 | S. cerevisiae deletion strains, locus YHR082C, strain KSP1, stronger effect = lower value 1.06 | S. cerevisiae deletion strains, locus YHR205W, strain SCH9, stronger effect = lower value 0.828 | S. cerevisiae deletion strains, locus YIL147C, strain SLN1, stronger effect = lower value 0.985 | S. cerevisiae deletion strains, locus YJL095W, strain BCK1, stronger effect = lower value 1.01 | S. cerevisiae deletion strains, locus YJL128C, strain PBS2, stronger effect = lower value 0.929 | S. cerevisiae deletion strains, locus YJL157C, strain FAR1, stronger effect = lower value 0.974 | S. cerevisiae deletion strains, locus YJR016C, strain ILV3, stronger effect = lower value 0.987 | S. cerevisiae deletion strains, locus YJR066W, strain TOR1 (second series), stronger effect = lower value 0.981 | S. cerevisiae deletion strains, locus YJR066W, strain TOR1, stronger effect = lower value 1.11 | S. cerevisiae deletion strains, locus YKL048C, strain ELM1, stronger effect = lower value 0.982 | S. cerevisiae deletion strains, locus YKL067W, strain YNK1, stronger effect = lower value 0.984 | S. cerevisiae deletion strains, locus YKL101W, strain HSL1, stronger effect = lower value 0.992 | S. cerevisiae deletion strains, locus YKL193C, strain SDS22, stronger effect = lower value 0.985 | S. cerevisiae deletion strains, locus YKL203C, strain TOR2, stronger effect = lower value 1.05 | S. cerevisiae deletion strains, locus YLR113W, strain HOG1, stronger effect = lower value 0.989 | S. cerevisiae deletion strains, locus YLR133W, strain CKI1, stronger effect = lower value 0.98 | S. cerevisiae deletion strains, locus YLR403W, strain SFP1, stronger effect = lower value 0.911 | S. cerevisiae deletion strains, locus YML070W, strain DAK1, stronger effect = lower value 0.996 | S. cerevisiae deletion strains, locus YMR001C, strain CDC5, stronger effect = lower value 0.981 | S. cerevisiae deletion strains, locus YMR205C, strain PFK2 (second series), stronger effect = lower value 0.981 | S. cerevisiae deletion strains, locus YMR277W, strain FCP1, stronger effect = lower value 0.985 | S. cerevisiae deletion strains, locus YNL006W, strain LST8, stronger effect = lower value 0.981 | S. cerevisiae deletion strains, locus YNL020C, strain ARK1, stronger effect = lower value 0.986 | S. cerevisiae deletion strains, locus YNL161W, strain CBK1, stronger effect = lower value 0.983 | S. cerevisiae deletion strains, locus YNL183C, strain NPR1, stronger effect = lower value 1.1 | S. cerevisiae deletion strains, locus YNL207W, strain RIO2, stronger effect = lower value 0.978 | S. cerevisiae deletion strains, locus YNL222W, strain SSU72, stronger effect = lower value 0.984 | S. cerevisiae deletion strains, locus YNL307C, strain MCK1 (second series), stronger effect = lower value 0.983 | S. cerevisiae deletion strains, locus YOL078W, strain AVO1, stronger effect = lower value 0.981 | S. cerevisiae deletion strains, locus YOL136C, strain PFK27, stronger effect = lower value 0.97 | S. cerevisiae deletion strains, locus YOR061W, strain CKA2, stronger effect = lower value 0.986 | S. cerevisiae deletion strains, locus YOR119C, strain RIO1, stronger effect = lower value 1.05 | S. cerevisiae deletion strains, locus YOR231W, strain MKK1, stronger effect = lower value 1.03 | S. cerevisiae deletion strains, locus YOR329C, strain SCD5, stronger effect = lower value 0.982 | S. cerevisiae deletion strains, locus YPL031C, strain PHO85, stronger effect = lower value 0.964 | S. cerevisiae deletion strains, locus YPL153C, strain RAD53, stronger effect = lower value 0.964 | S. cerevisiae deletion strains, locus YPL204W, strain HRR25, stronger effect = lower value 0.953 | S. cerevisiae deletion strains, locus YPL209C, strain IPL1, stronger effect = lower value 0.986 | S. cerevisiae deletion strains, locus YPL256C, strain CLN2, stronger effect = lower value 0.925 | S. cerevisiae deletion strains, locus YPR025C, strain CCL1, stronger effect = lower value 0.987 | S. cerevisiae deletion strains, locus YPR106W, strain ISR1, stronger effect = lower value 0.978 | S. cerevisiae deletion strains, locus YPR111W, strain DBF20, stronger effect = lower value 0.981 | S. cerevisiae deletion strains, strain NNK1, stronger effect = lower value 0.992 | S. cerevisiae deletion strains, strain TSCII, stronger effect = lower value 0.983
